# Assay results reported in article PMC12136788.
# Residue numbers refer to the chain shown, from its start. Whole data set: some 24,000 sequences, median “enrichment r” near 0.99, cut for the highest 2% near 3.7. This is one part of a sample in which the highest values are shown more often than they occur.
# T1: UNK ZnF1-3 (human, UniProt Q9C0B0 31-174)
# T1 sequence: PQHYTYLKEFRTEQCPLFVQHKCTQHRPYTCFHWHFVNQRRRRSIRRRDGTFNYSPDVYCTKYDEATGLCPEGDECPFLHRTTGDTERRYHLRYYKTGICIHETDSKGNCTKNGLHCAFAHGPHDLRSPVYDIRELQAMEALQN
# B1: chr10:114798999:114799000:-_ENSMUSG00000069520_ENSMUST00000092170|mus_mus|motif|central (ssRNA)
# RNA: GGGAGUUCUACAGUCCGACGAUCUCAUCUUUAUAUACCUUUUGCACGUAGUGUCGUCACUAUCUGUCAUGGAAAAUAGAGCGGCGAGCACAUCUUCCACCAACCGAACGACAAAAUAGAAUCGUAAAUCCAAAACGUCUAGUCCAACAGAGGAUUGAGCAUCA
# B2: chr1:225977196:225977197:+_ENSG00000143742_ENST00000304786|hu_mus|FALSE|FALSE (ssRNA)
# RNA: GGGAGUUCUACAGUCCGACGAUCAUUCCGUUUCCAAAAAUAAAGGUUUUCUAACUGGAAACCCCGACAUUCCUACUCUCUAAAGCAAACUUUAGGACGCAGGCUGGUCUCUCGGCUUUGACAGCUCCAUUACGUAAGUAUAUCCAACAGAGGAUUGAGCAUCA
# B3: 29117783_29124966_335_CDS_ENSG00000163811_ENST00000407426|human|control|control (ssRNA)
# RNA: GGGAGUUCUACAGUCCGACGAUCUUUUACUGUGCUGUAUAAUAAAAUGCUACCAACUGCUGUGCCAAGAGCCAAUAAGUCAGUCUGGUUACUCAUUCCUACAGCUUCUGAUUUCCUUUUUUUCCUCUGGGGACUUUCCUUGGCCAACAGAGGAUUGAGCAUCA
# B4: chr7:141450121:141450122:+_ENSG00000106028_ENST00000265304|hu_mus|hu_hu_hu_mus_True|18_38 (ssRNA)
# RNA: GGGAGUUCUACAGUCCGACGAUCUCAUCCGUUCUAUGCCUUUUCUUUUGUCUGGUCACUCAGAAAUAUAAUGUUAUCAGCUAUGAUUGUUGUUGCUUGUCGCCUCACAUUGUUUUUAUCCAUGUAUUCGCCAUAGUCCACUUUCAACAGAGGAUUGAGCAUCA
# B5: chr4:115894766:115894767:+_ENSMUSG00000028698_ENSMUST00000030464|mus_hu|mus_mus_mus_hu_True|18_98 (ssRNA)
# RNA: GGGAGUUCUACAGUCCGACGAUCUUCCACACGGAAAGUACUUGGGGGUUUUCCAACGGCCAGUACCAGUCCGGCCAAACUACCCGAACAGGGUCCUCCCCCUCUCUCCUACAGAACUAAAGCACCCGCCCCCGAACUUUCAAGCAACAGAGGAUUGAGCAUCA
# B6: chr7:140404665:140404666:+_ENSG00000090266_ENST00000247866|hu_hu|hu_hu_hu_mus_False|1_108 (ssRNA)
# RNA: GGGAGUUCUACAGUCCGACGAUCUGCGUACAGAGUGCCAGAGAGUUUACAGUGUCAGUCCUCGUCAUCAGGAGGGAUUCCCAGUUCUUCAUCUGUCCACUGUGAAGGAUCUGGAUAUGAAAAGUGACCCAGCACAGCUUCUGACAACAGAGGAUUGAGCAUCA
# B7: chr1:39494447:39494448:+_ENSG00000168653_ENST00000372967|hu_mus|hu_hu_hu_mus_False|78_108 (ssRNA)
# RNA: GGGAGUUCUACAGUCCGACGAUCGCAUCGACCAGCCUUCUUAUAGGGCUGUUCUGCACUCUGGAUUAUAAAGUGCCGGUCCAGGCUGAUGCCCAGCUUUUUCUGUAUGUCAAGGAAAGGCAUGGCUCUGCAGUGCCCUUGUCACAACAGAGGAUUGAGCAUCA
# B8: 114145877_114145997_1367_3pUTR_ENSMUSG00000033545_ENSMUST00000095176|mouse|control|control (ssRNA)
# RNA: GGGAGUUCUACAGUCCGACGAUCUUUGCAGUGGACAAUGUCUGUUCCACAGGCCACUACUUAGUGAUUCUUCCCUUUCAGAACCGAGUCUCUGAGAGGUGAGGGAGGUGAGGCUGCUGUAGAGCCUGGCUGGGGGCGCCUCUGCAACAGAGGAUUGAGCAUCA
# B9: chr7:130337358:130337359:+_ENSMUSG00000052707_ENSMUST00000094053|mus_mus|FALSE|FALSE (ssRNA)
# RNA: GGGAGUUCUACAGUCCGACGAUCACAAGAUUUUUUGACCGGGGAACUGGUUUCCUGAGAACCAUGCUCUUUGAUUUAGGACAGGAAUAGAAAACAGAAGAACAUGGCCAACUGCUGCUCUUUUCCCAGAGAUAGAAGCGUCUUCAACAGAGGAUUGAGCAUCA
# B10: chr2:165877891:165877892:+_ENSMUSG00000027678_ENSMUST00000088095|mus_mus|motif|central (ssRNA)
# RNA: GGGAGUUCUACAGUCCGACGAUCGAACCUCUGGAUACAUCUUCGGAUUAUGUCUUCAAAGCCAGGCCUCAUGGAAGAUCGGAGUGAGUUUGUAUCUAUAUUGACAACCUUUCCGGAAAGGUCAUGUCUGGUAAUAAAGCUCUCCAACAGAGGAUUGAGCAUCA
# B11: chr3:32586495:32586496:-_ENSG00000144635_ENST00000273130|hu_hu|FALSE|FALSE (ssRNA)
# RNA: GGGAGUUCUACAGUCCGACGAUCUUUCUGUAAAGAAUCCAAAGCAGUCCAAGGCUUUGACAUGUCAACAACCAGCAUAACUAGAGUAUCCUUCAGAGAUACGGCAUCCAGUGAAAAUUUAAGGAGGCCUUUGUGAUAUAGGUCCAACAGAGGAUUGAGCAUCA
# B12: chr19:7500544:7500545:-_ENSMUSG00000024758_ENSMUST00000025667|mus_mus|FALSE|FALSE (ssRNA)
# RNA: GGGAGUUCUACAGUCCGACGAUCACAGACACGUACACAAUUUCAUUAGUAAUUUUUUCAUCUCUACGAGUCUUUGUUUAAAAAAACAAAACCGAAAAAACCCUCUCAUGUAACACAGAAACCUUUCCAAUUAUUUUAACACAGCAACAGAGGAUUGAGCAUCA
# B13: chr13:100193591:100193592:-_ENSMUSG00000052727_ENSMUST00000064762|mus_mus|motif|central (ssRNA)
# RNA: GGGAGUUCUACAGUCCGACGAUCUUAAACCCUCAGAGUAAAAGAGCAGUGCGAAACAUACGCUUUACAGACGAAAAUAAACGGAAAUGUAAAUUUUGAAAUAAAUAACUAACAUAGAAAAUAAAAUGAGGUCAUUGUUCACUACAACAGAGGAUUGAGCAUCA
# B14: chr13:100193591:100193592:-_ENSMUSG00000052727_ENSMUST00000064762|mus_mus|FALSE|FALSE (ssRNA)
# RNA: B13 RNA with G82U, G83A
# Target: T1, UNK ZnF1-3
# Experiment: nsRBNS (natural sequence RNA bind-n-seq); RBNS binding buffer (assumed for nsRBNS): 25 mM Tris pH 7.5, 150 mM KCl, 3 mM MgCl2, 0.01% Triton X-100, 500 ug/ml BSA, 20 U/ml SUPERase-In, 4 C; UNK is unkempt and MSI1 is Musashi-1; names of the RNAs are library labels; protein concentration not given here; high values mean tight binding
row,Binder,binding signal
1,B1,0.824 enrichment R
2,B2,0.892 enrichment R
3,B3,0.828 enrichment R
4,B4,0.364 enrichment R
5,B5,1.44 enrichment R
6,B6,1.16 enrichment R
7,B7,1 enrichment R
8,B8,0.695 enrichment R
9,B9,0.987 enrichment R
10,B10,0.788 enrichment R
11,B11,1.74 enrichment R
12,B12,1.21 enrichment R
13,B13,4.73 enrichment R
14,B14,5.86 enrichment R
